Test [1] concerns Human papillomavirus type 1a protein E7 (residues 44-93). The test can be described thus: small molecules binding HPV E7 44-93 – biochemical, small-molecule microarray, residues 44-93, 635 nm fluorescence, primary screen (AID 1108).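 Further: E7 fragment applied at 1 µg/mL in TBST for 1 h at 4 C; score combines spot fluorescence with its signal to noise ratio.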 The following applies: fluorescence 635 nm, higher = more signal.
A short description of test [2]: hepatitis C replication reporter changes, two-sided – Huh7 cells, luciferase reporter, HCV replication inhibitor project, primary screen (AID 1109).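 Further: huh7 hepatoma cells harbouring a luciferase neomycin HCV replicon reporter; luciferase luminescence as measure of HCV replicon replication; test concentration not given here.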 The following applies: Huh7 HCV replicon luciferase reporter, 48 h; higher = more signal. A general note: In a reporter assay the amount or activity of a reporter protein is the signal.
Test [3] has as its target Left-right determination factor 2 (Homo sapiens) (UniProt O00292). Briefly: small molecules binding LEFTY2 protein – biochemical, small-molecule microarray, 635 nm fluorescence scan, primary screen (AID 1110). The following applies: higher = more signal.
In test [4] the target is Calmodulin-1 (Homo sapiens) (UniProt P0DP23). The test can be described thus: small molecules binding calmodulin-1 with EGTA – biochemical, small-molecule microarray, Cy5-labelled CALM1, profiling panel (AID 1111).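 Further: labelled calmodulin applied in Tris saline Tween buffer holding calcium plus EGTA and DTT.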 The following applies: Cy5-CALM1 binding fluorescence, higher = more signal.
The target is the same in test [5]. The test can be described thus: small molecules binding Ca-loaded calmodulin-1 – biochemical, small-molecule microarray, Cy5-labelled CALM1, plus calcium, artefact control for SMM control-protein annotation, profiling panel (AID 1112).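 Further: score merges spot fluorescence with signal to noise from triplicate slides.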 The following applies: Cy5-CALM1 binding fluorescence, higher = more signal.
Test [6] in a line: probe aWnt5a binding to arrayed compounds – biochemical, biotinylated probe, 635/667 nm fluorescence, primary screen (AID 1113).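 Further: score merges 667 nm fluorescence intensity with signal-to-noise per printed feature.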 The following applies: small-molecule microarray, higher = more signal.
Test [7] can be described thus: probe aShh binding to arrayed compounds – biochemical, biotinylated probe, 635/667 nm fluorescence, primary screen (AID 1114).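 Further: probe is biotin-labelled aShh protein from a stem cell growth factor screen; measures binding of labelled protein to compounds printed on the slide; score merges feature fluorescence at 667 nm with signal-to-noise.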 The following applies: small-molecule microarray, higher = more signal.
Test [8] in a line: probe aNog binding to arrayed compounds – biochemical, biotinylated probe, 635/667 nm fluorescence, primary screen (AID 1115).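 Further: probe is biotinylated aNog protein used at 0.15 µg/mL for 1 h at 4 C; z-score combines 667 nm fluorescence of each spot with its signal to noise.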 The following applies: small-molecule microarray, higher = more signal.
Test [9] addresses Torsin-1A-interacting protein 1 (Homo sapiens) (UniProt Q5JTV8). The test can be described thus: compound microarray binding of lysate hLAP1 – cell lysate, small-molecule microarray, COS7 lysate, 635/667 nm fluorescence, primary screen (AID 1116). The following applies: 635 nm fluorescence, higher = more signal.
Test [10] concerns the target Alpha-bungarotoxin (Bungarus multicinctus) (UniProt P60615). The test can be described thus: compounds binding labelled alpha-BTX control protein – biochemical, small-molecule microarray, Alexa647 label, 635/667 nm fluorescence, artefact control for SMM control protein annotation, profiling panel (AID 1117). The following applies: alpha-BTX-A647 binding fluorescence, higher = more signal.

The target in the next test is Albumin (Bos taurus) (UniProt P02769). Briefly: compounds binding labelled BSA control protein – biochemical, small-molecule microarray, Alexa647 label, 635/667 nm fluorescence, artefact control for SMM control protein annotation, profiling panel (AID 1118).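 Further: score merges 667 nm emission intensity and signal-to-noise per printed compound spot.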 The following applies: BSA-A647 binding, fluorescence 635 nm, higher = more signal.
Test [11] in a line: probe aXIP binding to arrayed compounds – biochemical, NeuroSMM set, 635/667 nm fluorescence, primary screen (AID 1119).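 Further: probe is the protein aXip251-270 applied at 1 µg/mL to compound-printed slides; binding of probe to printed compounds measured as 667 nm fluorescence plus signal to noise.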 The following applies: small-molecule microarray, higher = more signal, called active from +8 up or from −8 down.
A short description of test [12]: probe aNOTCH3 binding on compound microarray – biochemical, small-molecule microarray, 635/667 nm fluorescence, primary screen (AID 1120).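 Further: probe is a biotin-tagged antibody raised against NOTCH3 rather than NOTCH3 protein; score merges spot fluorescence near 667 nm with spot signal to noise.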 The following applies: higher = more signal.
Test [13] in a line: probe aNOTCH2 binding on compound microarray – biochemical, small-molecule microarray, 635/667 nm fluorescence, primary screen (AID 1121).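 Further: score merges feature fluorescence read at 667 nm with its signal to noise.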 The following applies: higher = more signal.
For test [14], the target named is Carbonic anhydrase 2 (Homo sapiens) (UniProt P00918). The test can be described thus: compounds binding carbonic anhydrase 2 – biochemical, small-molecule microarray, Alexa647-labelled CAII, profiling panel (AID 1122). The following applies: CAII-A647 binding fluorescence, higher = more signal.
Test [15] is described as follows: COS7 lysate on small-molecule microarray, probe aHis, 635 nm (AID 1123).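 Further: z-score combines 667nm fluorescence intensity with signal-to-noise per printed compound spot.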 The following applies: COS7 cell lysate, fluorescence, higher = more signal.
Test [16] in a line: probe aLAP1 signal on lysate-treated microarray – cell lysate, small-molecule microarray, COS7 lysate, primary screen (AID 1124).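 Further: lysate comes from COS7 cells expressing LAP1 and is applied at 0.3 µg/mL; score merges spot fluorescence near 667 nm with signal-to-noise over triplicate slides.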 The following applies: probe aLAP1, fluorescence, higher = more signal.
The test system of the next test is Sam68 (KHDRBS1). Briefly: compounds binding KHDRBS1 protein – biochemical, small-molecule microarray, 635 nm fluorescence, primary screen (AID 1125).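 Further: score merges 667 nm channel intensity with signal to noise over triplicate slides.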 The following applies: higher = more signal.
Test [17] concerns Chordin-like protein 2 (CHRDL2). Briefly: compounds binding chordin-like 2 – biochemical, small-molecule microarray, 635 nm fluorescence, primary screen (AID 1126).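 Further: printed compound slides probed with Chrdl2 protein at 4 µg/mL for 1 h at 4 C; score merges 667 nm emission intensity with signal to noise over three replicate slides.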 The following applies: fluorescence 635 nm, higher = more signal.
Test [18] concerns the target Concanavalin-A (Canavalia ensiformis) (UniProt P02866). The test can be described thus: compounds binding concanavalin A lectin – biochemical, small-molecule microarray, Alexa647 label, 635 nm, artefact control for SMM control protein annotation, primary screen (AID 1127).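 Further: z combines 667 nm emission intensity with signal-to-noise across three replicate slides.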 The following applies: ConA-A647 binding fluorescence, higher = more signal.

Active and inactive are the calls of the source.

The source of these data is PubChem BioAssay.

Sequence of Alpha-bungarotoxin (Bungarus multicinctus) (P60615 whole entry, looked up): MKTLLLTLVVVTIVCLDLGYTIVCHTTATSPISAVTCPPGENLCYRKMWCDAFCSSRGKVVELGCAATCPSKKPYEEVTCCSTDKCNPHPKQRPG
Sequence of Concanavalin-A (Canavalia ensiformis) (P02866 whole entry, looked up): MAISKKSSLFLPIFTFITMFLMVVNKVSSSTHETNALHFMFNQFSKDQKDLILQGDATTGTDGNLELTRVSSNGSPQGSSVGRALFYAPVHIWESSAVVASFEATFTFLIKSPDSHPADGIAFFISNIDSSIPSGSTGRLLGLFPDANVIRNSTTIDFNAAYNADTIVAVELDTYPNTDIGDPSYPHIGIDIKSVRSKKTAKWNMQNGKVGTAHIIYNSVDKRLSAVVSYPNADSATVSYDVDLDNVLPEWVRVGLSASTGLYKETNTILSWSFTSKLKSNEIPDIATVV
Sequence of Torsin-1A-interacting protein 1 (Homo sapiens) (Q5JTV8 whole entry, looked up): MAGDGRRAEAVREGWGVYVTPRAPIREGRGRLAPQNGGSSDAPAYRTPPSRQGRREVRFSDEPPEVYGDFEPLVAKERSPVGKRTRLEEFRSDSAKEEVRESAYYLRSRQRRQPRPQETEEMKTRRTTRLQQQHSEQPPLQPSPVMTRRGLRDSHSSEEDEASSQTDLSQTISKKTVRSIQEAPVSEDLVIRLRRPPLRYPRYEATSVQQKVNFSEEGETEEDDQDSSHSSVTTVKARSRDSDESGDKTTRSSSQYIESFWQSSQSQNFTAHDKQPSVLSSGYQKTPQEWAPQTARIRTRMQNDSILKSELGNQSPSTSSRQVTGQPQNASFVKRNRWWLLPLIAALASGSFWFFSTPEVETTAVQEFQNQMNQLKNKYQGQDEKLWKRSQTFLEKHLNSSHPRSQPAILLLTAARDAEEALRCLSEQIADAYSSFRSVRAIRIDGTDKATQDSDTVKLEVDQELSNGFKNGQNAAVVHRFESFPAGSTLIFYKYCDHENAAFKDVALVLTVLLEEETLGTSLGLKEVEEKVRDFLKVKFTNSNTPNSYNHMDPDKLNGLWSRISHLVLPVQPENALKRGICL
Sequence of Albumin (Bos taurus) (P02769 whole entry, looked up): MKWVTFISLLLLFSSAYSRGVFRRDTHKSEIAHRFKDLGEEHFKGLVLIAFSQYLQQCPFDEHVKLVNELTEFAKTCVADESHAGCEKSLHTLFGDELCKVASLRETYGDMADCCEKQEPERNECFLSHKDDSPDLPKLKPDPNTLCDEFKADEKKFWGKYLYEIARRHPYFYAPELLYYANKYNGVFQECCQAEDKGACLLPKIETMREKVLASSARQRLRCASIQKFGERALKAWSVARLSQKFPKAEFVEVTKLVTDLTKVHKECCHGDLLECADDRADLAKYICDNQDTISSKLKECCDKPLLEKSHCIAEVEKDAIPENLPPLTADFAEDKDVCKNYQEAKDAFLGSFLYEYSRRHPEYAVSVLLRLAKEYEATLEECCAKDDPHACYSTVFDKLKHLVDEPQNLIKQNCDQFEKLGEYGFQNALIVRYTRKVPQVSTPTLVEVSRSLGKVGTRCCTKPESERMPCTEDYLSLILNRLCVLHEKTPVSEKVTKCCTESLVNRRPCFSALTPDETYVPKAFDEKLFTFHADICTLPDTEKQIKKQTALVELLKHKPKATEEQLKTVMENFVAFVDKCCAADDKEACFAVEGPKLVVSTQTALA
Sequence of Left-right determination factor 2 (Homo sapiens) (O00292 whole entry, looked up): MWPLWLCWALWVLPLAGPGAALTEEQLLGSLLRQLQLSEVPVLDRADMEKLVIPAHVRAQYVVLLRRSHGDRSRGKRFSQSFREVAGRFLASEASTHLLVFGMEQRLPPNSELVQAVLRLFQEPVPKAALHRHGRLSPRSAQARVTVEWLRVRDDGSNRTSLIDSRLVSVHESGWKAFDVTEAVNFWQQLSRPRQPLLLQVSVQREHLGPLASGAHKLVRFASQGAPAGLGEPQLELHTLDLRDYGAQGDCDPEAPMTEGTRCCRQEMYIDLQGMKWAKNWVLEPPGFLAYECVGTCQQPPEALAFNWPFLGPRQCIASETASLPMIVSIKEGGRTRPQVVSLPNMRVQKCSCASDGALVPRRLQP

Consider `C=CCN1C(=O)[C@@]2(CCC(=O)OC(C)(C)C)N=C(c3ccc(OCCCO)cc3)O[C@H]2c2ccccc21`, for which the composite z-score worked out at 1.36 in test [1]; 0.224 in test [3]; 1.47 in test [4]; 0.516 in test [5]; 0.065 in test [6]; 0.0048 in test [7]. Further, the composite z-score in test [8] was -0.226; in test [9], 0.144; in test [10], 0.916; with Albumin (Bos taurus), 0.71; in [12] it was 0.108; in test [13] it was 0.0484. For the same molecule, the composite z-score in test [14] is 0.654; in test [15], 1.33; in [16] it was 0.0616; in the test on Sam68 (KHDRBS1), 0.817; in test [17] it was 0.145; in [18] it was 1.16. The molecule also had a z-score in test [2] of -2.97. For the same molecule, the composite Z-score in test [11] was 0.0873 (inactive).

For `C=CC[C@@H](OC(=O)Nc1ccc(OC)cc1)c1ccc(OCCO)cc1`, the composite z-score in test [1] was -1.65; in test [3], -1.8; in [4] it was -1.4; in test [5] it was -0.819; in [6], -0.224; in test [7] it was 0.0723. For the same molecule, the composite z-score was -0.364 in [8]; -0.326 in test [9]; -0.809 in test [10]; 0.384 with Albumin (Bos taurus); -0.46 in [12]; -0.0911 in test [13]. The composite z-score in test [14] was 0.709; in test [15], 0.31; in test [16] it was -0.347; with Sam68 (KHDRBS1), -0.661; in test [17], -2; in test [18] it was -1.54. This molecule yielded a z-score in test [2] of 1.51. In addition, the composite Z-score in test [11] was 0.166 (inactive).

Regarding `CC(C)NC(=O)[C@@]1(C)c2ccccc2C(=O)N(C(C)C)[C@H]1c1ccc(CO)cc1`, the composite z-score was -0.609 in test [1]; -3.05 in [3]; -0.614 in test [4]; -0.0732 in [5]; -0.296 in test [6]; -0.154 in [7]. Further, the composite z-score in test [8] is -0.435; in test [9], -1.97; in test [10] it was -0.43; with Albumin (Bos taurus), 0.177; in test [12] it was -0.471; in test [13] it was -0.132. Moreover, the composite z-score is 0.541 in test [14]; 2.61 in [15]; -0.217 in test [16]; 0.121 in the test with Sam68 (KHDRBS1); -2.33 in test [17]; -0.233 in [18]. The molecule also displayed a z-score in [2] of -0.593. In addition, the composite Z-score in test [11] is 0.22 (inactive).

Turning to `O=C1OC[C@@H](c2ccccc2)N2CC(/C=C/c3ccccc3)=CC12` (stereo not given in full), the composite z-score in [1] was -1.13; in test [3], -1.43; in test [4], -0.353; in test [5] it was -0.221; in test [6], -0.284; in test [7] it was -0.2. The composite z-score in test [8] was -0.0118; in test [9] it was -0.383; in test [10], -0.273; with Albumin (Bos taurus) it was 0.0154; in test [12] it was -0.36; in test [13] it was -0.189. Moreover, the composite z-score in [14] was 0.453; in test [15], -0.428; in [16], 0.133; in the test on Sam68 (KHDRBS1), -1.57; in test [17], -0.713; in [18] it was -0.044. The molecule also came in with a z-score in [2] of -0.557. Moreover, the composite Z-score in test [11] was 0.142 (inactive).

With `NC(N)=NCc1cn(CCc2c[nH]c3ccccc23)nn1`, the composite z-score in [1] was 0.712; in test [3], 1.23; in test [4] it was -0.732; in [5] it was -1; in test [6] it was -0.114; in [7] it was 0.0141. In addition, the composite z-score is -0.158 in [8]; 0.615 in test [9]; 0.755 in [10]; 0.566 in the test with Albumin (Bos taurus); -0.0647 in test [12]; -0.12 in [13]. For the same molecule, the composite z-score was 0.633 in test [14]; 0.421 in test [15]; 0.262 in test [16]; 0.714 in the test with Sam68 (KHDRBS1); 0.866 in test [17]; 0.948 in test [18]. This molecule also registered a z-score in test [2] of -1.66. In addition, in test [11], the composite Z-score is 0.354 (inactive).

`CCOC(=O)C[C@H]1[C@H](OC(=O)c2ccc(C(=O)c3ccccc3)cc2)[C@@H](NC(=O)c2ccc3ccccc3c2)c2cc(OCCCO)ccc2N1C(=O)c1ccccc1`: the composite z-score in test [1] is 0.974; in [3], 0.317; in test [4], 0.988; in [5] it was 0.602; in test [6], -0.0346; in test [7], 0.0684. Also, the composite z-score amounted to 0.612 in test [8]; 0.602 in [9]; 1.04 in test [10]; 0.362 with Albumin (Bos taurus); 0.0893 in test [12]; 0.127 in test [13]. Moreover, the composite z-score was 0.197 in test [14]; 1.26 in test [15]; 0.8 in test [16]; 1.32 with Sam68 (KHDRBS1); -0.257 in test [17]; 1.04 in test [18]. Further, the z-score in test [2] was -0.617. In addition, the composite Z-score in [11] is 0.224 (inactive).
